High-throughput results (PubChem)
PAFAH1B3 inh = PAFAH1B3 (human) inhibition | Q15102 | recombinant PAFAH1B3, FP-rhodamine probe, fluorescence polarization | inhibition, % at 3.39 µM | 340,000 compounds, 0.28% hits | AID 492972;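 active = inhibition above the screen-wide average of all tested compounds plus 3 SD, cut at about 25% in these data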
E coli Lon inh = E. coli protease La inhibition; purified E. coli Lon protease, fluorescence polarization; AID 602123; inhibition, % at 7.94 µM; P0A9M0; 360,000 compounds, 0.42% hits; in the data active = inhibition above about 13%, passing the limit was not always enough
PAFAH2 inh = PAFAH2 (human) inhibition. Q99487. recombinant PAFAH2, FP-rhodamine activity probe, fluorescence polarization. inhibition, % at 3.39 µM. 340,000 compounds, 0.99% hits. AID 492956;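 active = inhibition above the mean over all tested compounds plus 3 SD, cut at about 30% in these data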;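 also: inhibitors block probe labeling of enzyme so polarization drops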
PAFAH1B2 inh = PAFAH1B2 (human) inhibition. inhibition, % at 3.39 µM. recombinant PAFAH1B2, FP-rhodamine activity probe, fluorescence polarization. P68402. 340,000 compounds, 1.2% hits;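 active = inhibition above the mean of all tested compounds plus 3 SD, cut at about 24% in these data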
Rin1 Abl inh = inhibitors of human Rin1-Abl protein interaction; inhibition, % at 7.35 µM; P00519+Q13671; TR-FRET Rin1/Abl binding, biochemical; 360,000 compounds, 0.4% hits; in the data active = inhibition above about 5%, passing the limit was not always enough
Target sequence (P00519 whole entry, looked up): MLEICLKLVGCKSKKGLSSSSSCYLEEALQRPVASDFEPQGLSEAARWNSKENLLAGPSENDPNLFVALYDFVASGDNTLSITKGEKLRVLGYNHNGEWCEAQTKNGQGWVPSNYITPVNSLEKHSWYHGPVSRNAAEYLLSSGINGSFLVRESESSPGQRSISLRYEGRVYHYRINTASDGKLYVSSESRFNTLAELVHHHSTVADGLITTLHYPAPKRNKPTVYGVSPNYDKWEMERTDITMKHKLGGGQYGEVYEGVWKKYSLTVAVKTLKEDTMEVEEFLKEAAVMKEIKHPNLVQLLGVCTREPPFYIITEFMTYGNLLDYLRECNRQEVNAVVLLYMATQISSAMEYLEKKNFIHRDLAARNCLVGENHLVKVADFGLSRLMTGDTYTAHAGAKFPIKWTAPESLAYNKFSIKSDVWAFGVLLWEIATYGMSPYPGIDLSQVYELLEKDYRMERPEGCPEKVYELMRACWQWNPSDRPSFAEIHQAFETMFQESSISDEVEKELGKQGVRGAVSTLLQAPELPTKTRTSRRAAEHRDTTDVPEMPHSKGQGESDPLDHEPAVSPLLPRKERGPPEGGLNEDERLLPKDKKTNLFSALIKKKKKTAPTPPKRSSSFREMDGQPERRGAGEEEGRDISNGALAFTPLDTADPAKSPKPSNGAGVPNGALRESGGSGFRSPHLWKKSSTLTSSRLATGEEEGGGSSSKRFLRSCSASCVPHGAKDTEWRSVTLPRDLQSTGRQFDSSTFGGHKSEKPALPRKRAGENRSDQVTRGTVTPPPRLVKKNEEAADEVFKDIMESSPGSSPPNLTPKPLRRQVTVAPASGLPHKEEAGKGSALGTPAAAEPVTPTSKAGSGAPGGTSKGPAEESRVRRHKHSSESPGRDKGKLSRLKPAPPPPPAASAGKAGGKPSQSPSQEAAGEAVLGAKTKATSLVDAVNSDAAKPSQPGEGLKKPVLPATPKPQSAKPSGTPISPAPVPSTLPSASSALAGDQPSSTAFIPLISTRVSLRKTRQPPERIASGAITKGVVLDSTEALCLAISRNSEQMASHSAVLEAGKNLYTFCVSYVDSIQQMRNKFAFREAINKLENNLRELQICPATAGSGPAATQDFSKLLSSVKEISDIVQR
Target sequence (Q13671 whole entry, looked up): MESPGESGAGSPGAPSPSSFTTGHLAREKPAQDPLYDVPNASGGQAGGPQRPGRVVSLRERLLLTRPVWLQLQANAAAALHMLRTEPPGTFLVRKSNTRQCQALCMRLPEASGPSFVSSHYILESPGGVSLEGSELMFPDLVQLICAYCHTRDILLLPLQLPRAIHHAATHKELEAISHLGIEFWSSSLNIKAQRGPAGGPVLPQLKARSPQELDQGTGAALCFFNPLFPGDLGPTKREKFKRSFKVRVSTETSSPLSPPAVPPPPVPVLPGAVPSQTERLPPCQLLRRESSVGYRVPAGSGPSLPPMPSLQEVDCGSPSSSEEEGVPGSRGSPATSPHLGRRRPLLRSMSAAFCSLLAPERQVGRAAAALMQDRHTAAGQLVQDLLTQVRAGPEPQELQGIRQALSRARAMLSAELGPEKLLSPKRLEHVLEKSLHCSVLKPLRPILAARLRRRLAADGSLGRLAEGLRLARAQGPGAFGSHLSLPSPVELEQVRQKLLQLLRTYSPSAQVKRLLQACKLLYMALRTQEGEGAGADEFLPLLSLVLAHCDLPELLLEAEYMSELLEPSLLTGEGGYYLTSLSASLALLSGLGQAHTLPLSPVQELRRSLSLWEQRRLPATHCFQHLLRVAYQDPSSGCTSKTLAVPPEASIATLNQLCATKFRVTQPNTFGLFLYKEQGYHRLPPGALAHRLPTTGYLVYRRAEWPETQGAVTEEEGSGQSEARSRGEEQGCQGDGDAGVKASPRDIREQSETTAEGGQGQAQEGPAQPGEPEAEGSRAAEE
pPAFAH FP inh = inhibitors of human plasma PAF acetylhydrolase (pPAFAH); Q13093; recombinant pPAFAH, FP-rhodamine probe fluorescence polarization; inhibition, % at 3.39 µM; 330,000 compounds, 1.5% hits; AID 463082;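 active = inhibition above the mean inhibition across the screen plus 3 SD, cut at about 25% in these data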;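 also: inhibitors block binding of the rhodamine activity-based probe so polarization drops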
PAFAH2 FP conf = PAFAH2 (human) inhibition, confirmed | shares compounds with PAFAH2 inh | recombinant PAFAH2, FP-rhodamine activity probe, fluorescence polarization | inhibition, % at 3.39 µM | 2,300 compounds, 65% hits | AID 493030;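 active = mean inhibition over three repeats above a set limit taken from the earlier primary screen, cut at about 30% in these data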;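 also: inhibitor blocks binding of rhodamine activity probe so polarization falls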
Hits are given with their value; i = inactive; nt = no result given. In the library only some 3.1% were active in any assay of this set; here they are far more common.

SMILES	PAFAH1B3 inh	E coli Lon inh	PAFAH2 inh	PAFAH1B2 inh	Rin1 Abl inh	pPAFAH FP inh	PAFAH2 FP conf
Cc1noc(C)c1S(=O)(=O)Nc1ccc2c(c1)C(=O)N([C@@H](C)CO)C[C@H](C)[C@@H](CN(C)Cc1ccc(C(F)(F)F)cc1)OCCCC[C@H](C)O2	nt	i	nt	nt	i	nt	nt
O=C(O/N=C/c1cccc([N+](=O)[O-])c1)C1CC1	i	i	92.0	i	i	i	77.8
O=C(COc1ccc2ccc(=O)oc2c1)NCCN1CCOCC1	nt	i	nt	nt	i	nt	nt
CCn1c(SCc2c(Cl)cccc2Cl)nnc1-c1nn(-c2ccccc2)ccc1=O	i	i	49	i	i	i	i
COCCOC(=O)c1c(C)n(C)c2ccc(OC(=O)C3CC3)cc12	i	i	39	i	i	i	i
Cc1ccc(S(=O)(=O)c2cc3c(=O)n4ccccc4nc3n(Cc3ccco3)c2=N)cc1C	nt	nt	nt	nt	nt	i	nt
Cc1cccc(C(=O)Nc2sc(C)c(-c3ccccc3)c2C#N)c1	i	i	47	i	i	i	i
COCC1COS(=O)(=O)NC1(C)C (configuration not stated)	i	i	i	i	i	i	nt
O=C(NCc1ccc2c(c1)OCO2)c1ccc2c(c1)S(=O)(=O)c1ccccc1C2=O	i	i	i	i	i	i	nt
O=C1/C(=C/c2cccs2)SC(=S)N1NS(=O)(=O)c1ccccc1	i	i	i	i	i	i	nt
O=C(COC(=O)/C=C/c1ccc(OC(F)F)cc1)NCc1cccs1	i	i	46	i	i	i	41
O=C(COC(=O)c1ccc(O)cc1)Nc1cccc(S(=O)(=O)NC2=NCCCCC2)c1	i	i	39	i	i	i	43
CCN(CC)S(=O)(=O)c1ccc(O)c(C(=O)OCC(=O)Nc2ccc(OC(F)(F)F)cc2)c1	i	i	38	i	i	i	i
CCCCCCOC(=O)c1ccc(OC(=O)c2cccnc2)cc1	i	i	41	i	i	i	32
CCC1(C)CC(c2csc(N)n2)CCO1 (configuration not stated)	i	i	i	i	i	i	nt
CCN1C(=O)[C@H]2[C@@H](c3ccc(-c4ccccc4)cc3)N[C@@](C)(C(=O)OC)[C@H]2C1=O	i	i	i	i	i	i	nt
CCOc1ccc(-n2cc(-c3ccccc3)c3c(N4CCOCC4)ncnc32)cc1	i	i	i	i	i	i	nt
CCN1C[C@@H]2[C@@H]3C(=O)N(Cc4ccccc4)C(=O)[C@@H]3[C@](C)(C1=O)N2C(=O)c1ccc(Br)cc1	i	i	i	i	i	nt	nt
Nc1cc(C(=O)OCC(=O)NCc2ccc(F)cc2)ccc1Cl	i	i	55	i	i	i	44
COc1ccc([C@H]2CC(=O)C[C@@H](CCn3cc(Cc4ccccc4)nn3)O2)cc1	nt	i	nt	nt	nt	nt	nt
Cc1ccc(NC(=O)COC(=O)c2cccnc2Cl)cc1S(=O)(=O)N1CCCCC1	i	i	52.8	i	i	i	33.7
O=C(COC(=O)c1ccc(O)cc1O)NC12CC3CC(CC(C3)C1)C2	i	i	75	i	i	i	60
C/C(=N\NC(=O)c1c[nH]c2ccccc12)c1ccccn1	i	i	i	i	i	i	nt
COc1ccccc1C/C(N)=N/OC(=O)c1cccs1	i	i	81	i	i	i	75
Cc1ccsc1C(=O)OCC(=O)Nc1c(Cl)cccc1C(F)(F)F	i	i	31	i	i	i	30
SMILES	PAFAH1B3 inh	E coli Lon inh	PAFAH2 inh	PAFAH1B2 inh	Rin1 Abl inh	pPAFAH FP inh	PAFAH2 FP conf
CCN(C(=O)CSc1cccc[n+]1[O-])C1CCCCC1	i	i	i	i	i	i	nt
O=C(OCc1nnc(-c2ccccc2)o1)C1=COCCO1	i	i	44	i	i	i	31
O=C(CNC(=S)N(CCCN1CCOCC1)Cc1cccs1)NCc1ccc(Cl)cc1	i	i	48	i	i	i	37
O=c1[nH]cnc2sc3c(c12)CN(Cc1ccccc1)CC3	i	i	i	i	i	i	nt
CN(C)S(=O)(=O)c1ccc(C(=O)NCc2nnc(SCC(=O)c3ccccc3)o2)cc1	i	i	i	i	i	i	nt
O=C(NCc1ccc2c(c1)OCO2)c1ccc(CS(=O)Cc2ccc(Cl)cc2)o1 (configuration not stated)	i	i	i	i	i	i	nt
COCCCN1C(=O)C(CC(=O)NCc2cccc3ccccc23)CC(C(=O)N(C)C)=C1C (configuration not stated)	nt	i	nt	nt	i	nt	nt
O=C(COC(=O)c1ccc(F)cc1)NCCc1ccc(F)cc1	i	i	36	i	i	i	i
Cc1cc(C(=O)COC(=O)c2ccc(O)cc2)c(C)n1CC(F)(F)F	i	i	31	i	i	i	i
